Experimental data from the supplement of paper PMC3545927.
This is one part of the list. The true hit rate is not given.

Target: furin, P09958
Test: furin cleavage Z-score vs untreated control; higher = more cleavage, active = 3.5 or more, inactive = 1 or less, 8 variable residues between constant flanks
How it was run: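 Magnetic beads held 8-mer peptides by the N-terminus, each fused to a cDNA oligonucleotide, and purified furin was added for 7.5, 15 or 30 min. Released DNA was sequenced after PCR adapter tagging. The cleavage Z-score is the log count relative to furin-free reactions, lowess-adjusted and divided by median absolute deviation.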
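Note: purified furin at 1:10 enzyme:substrate in 50 mM HEPES pH 7.5.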

Sequence of furin, P09958 (P09958 whole entry): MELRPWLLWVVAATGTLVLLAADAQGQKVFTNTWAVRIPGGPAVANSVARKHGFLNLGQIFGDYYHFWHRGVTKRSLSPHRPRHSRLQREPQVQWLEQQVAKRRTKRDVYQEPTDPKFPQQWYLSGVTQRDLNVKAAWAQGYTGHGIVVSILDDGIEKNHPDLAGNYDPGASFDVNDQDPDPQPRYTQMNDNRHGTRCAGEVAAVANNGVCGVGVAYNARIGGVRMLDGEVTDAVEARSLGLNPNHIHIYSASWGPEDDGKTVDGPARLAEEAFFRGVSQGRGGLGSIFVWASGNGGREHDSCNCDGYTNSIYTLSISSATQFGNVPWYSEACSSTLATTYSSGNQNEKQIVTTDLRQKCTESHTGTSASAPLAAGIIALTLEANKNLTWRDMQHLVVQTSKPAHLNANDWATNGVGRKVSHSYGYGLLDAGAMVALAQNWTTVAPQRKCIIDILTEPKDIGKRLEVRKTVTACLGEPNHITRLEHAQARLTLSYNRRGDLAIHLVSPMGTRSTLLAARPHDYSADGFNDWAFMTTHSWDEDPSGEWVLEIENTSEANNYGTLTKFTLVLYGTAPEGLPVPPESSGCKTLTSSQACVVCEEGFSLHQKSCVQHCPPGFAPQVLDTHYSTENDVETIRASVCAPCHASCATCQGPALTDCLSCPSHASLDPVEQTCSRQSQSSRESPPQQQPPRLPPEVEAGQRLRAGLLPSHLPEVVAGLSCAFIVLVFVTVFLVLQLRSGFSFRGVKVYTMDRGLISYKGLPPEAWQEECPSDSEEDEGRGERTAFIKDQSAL

Row | Sequence | furin cleavage Z-score (7.5 min) | furin cleavage Z-score (15 min) | furin cleavage Z-score (30 min)
1 | CAGAPTYSWGAGNASASA [HC422] | -0.832 (inactive) | -0.574 (inactive) | -0.69 (inactive)
2 | CAWTPCSAHLAGNASASA [HC2468] | -0.238 (inactive) | 0.336 (inactive) | -1.23 (inactive)
3 | CAMEECSSHLAGNASASA [HC1737] | -0.244 (inactive) | 0.0684 (inactive) | 0.567 (inactive)
4 | CASTCCSAHLAGNASASA [HC2520] | -0.141 (inactive) | 0.556 (inactive) | -0.184 (inactive)
5 | CARACRLVHDAGNASASA [FS-2127] | -0.975 (inactive) | -0.538 (inactive) | -0.874 (inactive)
6 | CARRRRLLQQAGNASASA [FS-3167] | -0.397 (inactive) | -0.514 (inactive) | -0.168 (inactive)
7 | CARRRRFSRTAGNASASA [FS-1482] | 12.1 (active) | 11.9 (active) | 9.62 (active)
8 | CARRRREAPKAGNASASA [FS-2452] | 10.9 (active) | 12.3 (active) | 8.72 (active)
9 | CARRRRNVHDAGNASASA [FS-2375] | 4.94 (active) | 5.47 (active) | 4.66 (active)
10 | CARRRREYWQAGNASASA [FS-2077] | 1.57 | 2.17 | 5.41 (active)
11 | CAVYEAADAIAGNASASA [HC267] | -0.0143 (inactive) | -0.395 (inactive) | -0.118 (inactive)
12 | CATPMGFSYDAGNASASA [HC1477] | -1.01 (inactive) | -0.454 (inactive) | -1.57 (inactive)
13 | CARRRREGGAAGNASASA [FS-2373] | -0.0204 (inactive) | 0.649 (inactive) | 0.0983 (inactive)
14 | CARRRRFERAAGNASASA [FS-1566] | 10.7 (active) | 10.7 (active) | 8.07 (active)
15 | CAHPLRPAREAGNASASA [FS-1210] | 5.83 (active) | 7.36 (active) | 6.09 (active)
16 | CASSVRPAREAGNASASA [FS-197] | 5.98 (active) | 7.51 (active) | 5.17 (active)
17 | CAVVCCSASYAGNASASA [HC2043] | 0.0516 (inactive) | 0.0797 (inactive) | 0.0526 (inactive)
18 | CALEKRQKRDAGNASASA [FS-1639] | 14.8 (active) | 13.5 (active) | 11.4 (active)
19 | CALEKRSVGCAGNASASA [FS-2391] | -0.325 (inactive) | -2.06 (inactive) | -0.0695 (inactive)
20 | CAGLGKVLIDAGNASASA [HC1082] | -0.199 (inactive) | -0.846 (inactive) | -0.271 (inactive)
21 | CAGLRDLAVAAGNASASA [HC642] | 1.12 | -0.299 (inactive) | -1.6 (inactive)
22 | CAMSARRARDAGNASASA [FS-463] | 9.65 (active) | 10.9 (active) | 7.88 (active)
23 | CANPARVCRDAGNASASA [FS-278] | 6.13 (active) | 5.66 (active) | 4.1 (active)
24 | CAELGRPARDAGNASASA [FS-926] | 0.0348 (inactive) | -0.0349 (inactive) | -0.833 (inactive)
25 | CANPARDDRSAGNASASA [FS-946] | 1.25 | 0.0847 (inactive) | -1.86 (inactive)
26 | CAGLRRQKRDAGNASASA [FS-1000] | 12.6 (active) | 12.8 (active) | 9.7 (active)
27 | CATTPCSGWWAGNASASA [HC1908] | -0.371 (inactive) | -1.44 (inactive) | 0.0983 (inactive)
28 | CAMEECSQHGAGNASASA [HC1776] | -0.484 (inactive) | 0.542 (inactive) | -0.44 (inactive)
